Data on seven molecules can be found in ChEMBL document CHEMBL1961873, “Compounds: GSK PKIS; Assays: Nanosyn kinase panel” (2012).

In assay [1] the target is T1, Muscle, skeletal receptor tyrosine-protein kinase (Homo sapiens) (UniProt O15146).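 Further: reported value is the mean percent inhibition of MuSK kinase.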
T1 sequence (whole entry): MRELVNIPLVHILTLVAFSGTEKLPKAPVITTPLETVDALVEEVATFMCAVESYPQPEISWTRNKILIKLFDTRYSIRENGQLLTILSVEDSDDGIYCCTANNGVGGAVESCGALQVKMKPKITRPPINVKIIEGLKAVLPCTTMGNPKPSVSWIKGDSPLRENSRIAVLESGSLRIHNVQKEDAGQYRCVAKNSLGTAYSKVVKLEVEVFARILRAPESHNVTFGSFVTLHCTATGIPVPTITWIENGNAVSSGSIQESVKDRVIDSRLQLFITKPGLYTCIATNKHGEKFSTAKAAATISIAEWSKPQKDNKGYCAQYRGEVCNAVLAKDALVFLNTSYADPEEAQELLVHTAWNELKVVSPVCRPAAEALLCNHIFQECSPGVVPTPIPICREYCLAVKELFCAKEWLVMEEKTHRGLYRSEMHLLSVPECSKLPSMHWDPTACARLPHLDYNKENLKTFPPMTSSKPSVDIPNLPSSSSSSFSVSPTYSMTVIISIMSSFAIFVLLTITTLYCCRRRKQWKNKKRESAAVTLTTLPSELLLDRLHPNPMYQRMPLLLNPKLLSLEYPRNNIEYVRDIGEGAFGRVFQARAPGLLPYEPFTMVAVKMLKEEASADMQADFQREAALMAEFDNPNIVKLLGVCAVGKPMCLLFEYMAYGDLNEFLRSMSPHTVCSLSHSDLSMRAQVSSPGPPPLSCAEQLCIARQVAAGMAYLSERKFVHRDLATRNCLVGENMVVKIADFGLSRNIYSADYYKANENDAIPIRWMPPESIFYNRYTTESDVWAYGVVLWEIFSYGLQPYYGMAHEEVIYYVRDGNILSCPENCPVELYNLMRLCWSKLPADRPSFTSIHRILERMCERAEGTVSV
The conditions noted are these: at 1 µM.

Assay [2] has as its target Platelet-derived growth factor receptor alpha (Homo sapiens) (UniProt P16234). The settings on record: at 0.1 µM.
The target is the same in assay [3]. The conditions noted are these: at 1 µM.
Assay [4] relates to Platelet-derived growth factor receptor alpha (Homo sapiens), P16234 [D842V]. The conditions noted are these: at 0.1 µM.
Assay [5] has the same test system. The settings on record: at 1 µM.
Assay [6] deals with Platelet-derived growth factor receptor alpha (Homo sapiens), P16234 [T674I]. The settings on record: at 0.1 µM.
Assay [7] shares this test system. The conditions noted are these: at 1 µM.
Assay [8] has as its system Platelet-derived growth factor receptor alpha (Homo sapiens), P16234 [V561D]. The conditions noted are these: at 0.1 µM.
The test system is the same in assay [9]. The settings on record: at 1 µM.
Assay [10] concerns the target Platelet-derived growth factor receptor beta (Homo sapiens) (UniProt P09619). The settings on record: at 0.1 µM.
Assay [11] shares this target. The settings on record: at 1 µM.
Assay [12] deals with Tyrosine-protein kinase FRK (Homo sapiens) (UniProt P42685). The conditions noted are these: at 0.1 µM.
Tyrosine-protein kinase FRK (Homo sapiens), sequence (P42685 whole entry): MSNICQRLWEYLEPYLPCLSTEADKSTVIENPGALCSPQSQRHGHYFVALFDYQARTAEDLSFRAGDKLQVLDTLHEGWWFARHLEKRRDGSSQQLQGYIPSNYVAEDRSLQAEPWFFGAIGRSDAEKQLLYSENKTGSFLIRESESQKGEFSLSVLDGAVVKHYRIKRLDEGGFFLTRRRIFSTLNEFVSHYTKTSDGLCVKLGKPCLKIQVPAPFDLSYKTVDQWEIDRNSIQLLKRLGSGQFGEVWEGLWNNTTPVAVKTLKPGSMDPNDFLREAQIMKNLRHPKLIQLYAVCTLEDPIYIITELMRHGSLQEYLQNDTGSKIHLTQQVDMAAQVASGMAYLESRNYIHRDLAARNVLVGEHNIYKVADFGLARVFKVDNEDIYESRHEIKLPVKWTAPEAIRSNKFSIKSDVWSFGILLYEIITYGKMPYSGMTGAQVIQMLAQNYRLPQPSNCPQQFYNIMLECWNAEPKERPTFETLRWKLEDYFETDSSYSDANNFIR
Assay [13] has the same target. The conditions noted are these: at 1 µM.
Assay [14] concerns the target Protein-tyrosine kinase 2-beta (Homo sapiens) (UniProt Q14289). The conditions noted are these: at 0.1 µM.
For assay [15] the target is unchanged. The conditions noted are these: at 1 µM.
Assay [16] has as its target Proto-oncogene tyrosine-protein kinase receptor Ret (Homo sapiens) (UniProt P07949). The conditions noted are these: at 0.1 µM.
For assay [17] the target is unchanged. The conditions noted are these: at 1 µM.
The subject of assay [18] is Proto-oncogene tyrosine-protein kinase receptor Ret (Homo sapiens), P07949 [V804L]. The conditions noted are these: at 0.1 µM.
Assay [19] shares this test system. The conditions noted are these: at 1 µM.
The test system of assay [20] is Proto-oncogene tyrosine-protein kinase receptor Ret (Homo sapiens), P07949 [Y791F]. The conditions noted are these: at 0.1 µM.

Platelet-derived growth factor receptor alpha (Homo sapiens), P16234 [V561D], sequence (P16234 whole entry V561D): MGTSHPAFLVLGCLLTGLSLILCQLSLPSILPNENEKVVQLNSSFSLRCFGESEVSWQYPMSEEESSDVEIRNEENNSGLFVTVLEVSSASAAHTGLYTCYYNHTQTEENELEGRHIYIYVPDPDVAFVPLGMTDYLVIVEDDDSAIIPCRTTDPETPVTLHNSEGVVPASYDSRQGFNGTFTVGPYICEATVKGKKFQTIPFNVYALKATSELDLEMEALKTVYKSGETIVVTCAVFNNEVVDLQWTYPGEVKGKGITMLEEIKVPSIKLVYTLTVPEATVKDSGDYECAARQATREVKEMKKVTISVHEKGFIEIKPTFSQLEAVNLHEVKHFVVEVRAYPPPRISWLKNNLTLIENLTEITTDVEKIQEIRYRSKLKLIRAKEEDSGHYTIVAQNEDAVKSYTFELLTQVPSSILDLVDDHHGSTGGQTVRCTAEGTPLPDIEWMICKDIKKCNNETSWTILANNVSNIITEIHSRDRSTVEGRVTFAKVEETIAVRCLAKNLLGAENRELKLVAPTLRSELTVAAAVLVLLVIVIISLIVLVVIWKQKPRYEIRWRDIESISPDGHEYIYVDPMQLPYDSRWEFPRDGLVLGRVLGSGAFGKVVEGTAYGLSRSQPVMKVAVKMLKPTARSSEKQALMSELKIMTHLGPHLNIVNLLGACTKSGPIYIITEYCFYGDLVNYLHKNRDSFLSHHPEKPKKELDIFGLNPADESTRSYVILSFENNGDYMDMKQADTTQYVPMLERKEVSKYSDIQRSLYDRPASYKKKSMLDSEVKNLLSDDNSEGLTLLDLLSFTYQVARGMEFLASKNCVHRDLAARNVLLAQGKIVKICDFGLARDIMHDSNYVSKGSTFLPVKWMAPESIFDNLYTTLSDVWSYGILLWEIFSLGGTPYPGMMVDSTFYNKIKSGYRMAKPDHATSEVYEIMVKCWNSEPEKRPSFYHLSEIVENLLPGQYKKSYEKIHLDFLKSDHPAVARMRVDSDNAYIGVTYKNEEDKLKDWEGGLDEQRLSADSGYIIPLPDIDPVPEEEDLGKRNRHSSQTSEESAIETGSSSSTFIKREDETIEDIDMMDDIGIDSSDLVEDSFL
Platelet-derived growth factor receptor beta (Homo sapiens), sequence (P09619 whole entry): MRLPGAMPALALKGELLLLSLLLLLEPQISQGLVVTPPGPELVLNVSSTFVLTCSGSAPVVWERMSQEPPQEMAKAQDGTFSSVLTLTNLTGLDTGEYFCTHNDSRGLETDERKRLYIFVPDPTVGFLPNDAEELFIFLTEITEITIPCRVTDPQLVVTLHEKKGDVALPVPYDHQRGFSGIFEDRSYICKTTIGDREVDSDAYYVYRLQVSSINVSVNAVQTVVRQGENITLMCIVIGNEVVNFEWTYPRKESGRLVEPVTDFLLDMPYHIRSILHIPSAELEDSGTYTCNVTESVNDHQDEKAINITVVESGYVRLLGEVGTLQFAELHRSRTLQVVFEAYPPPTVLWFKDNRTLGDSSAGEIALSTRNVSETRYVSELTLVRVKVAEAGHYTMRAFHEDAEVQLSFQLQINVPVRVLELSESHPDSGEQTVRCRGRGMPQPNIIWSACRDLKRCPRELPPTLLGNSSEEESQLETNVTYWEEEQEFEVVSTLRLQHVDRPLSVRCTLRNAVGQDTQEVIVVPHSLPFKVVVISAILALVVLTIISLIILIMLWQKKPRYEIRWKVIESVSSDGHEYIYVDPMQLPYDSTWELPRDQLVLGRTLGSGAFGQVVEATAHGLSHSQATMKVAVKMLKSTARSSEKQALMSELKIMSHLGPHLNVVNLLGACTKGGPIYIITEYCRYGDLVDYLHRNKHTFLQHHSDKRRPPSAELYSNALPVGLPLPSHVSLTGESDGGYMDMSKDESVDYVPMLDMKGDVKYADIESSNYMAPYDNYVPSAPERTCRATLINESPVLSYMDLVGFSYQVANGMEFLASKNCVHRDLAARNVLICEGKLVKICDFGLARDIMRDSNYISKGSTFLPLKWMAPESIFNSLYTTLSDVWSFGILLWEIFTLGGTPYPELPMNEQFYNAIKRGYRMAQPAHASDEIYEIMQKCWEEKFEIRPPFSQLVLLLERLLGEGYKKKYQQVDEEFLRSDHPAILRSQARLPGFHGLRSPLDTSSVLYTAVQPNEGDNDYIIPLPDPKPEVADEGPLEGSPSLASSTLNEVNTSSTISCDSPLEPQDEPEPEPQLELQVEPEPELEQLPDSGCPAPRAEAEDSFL
Proto-oncogene tyrosine-protein kinase receptor Ret (Homo sapiens), P07949 [V804L], sequence (P07949 whole entry V804L): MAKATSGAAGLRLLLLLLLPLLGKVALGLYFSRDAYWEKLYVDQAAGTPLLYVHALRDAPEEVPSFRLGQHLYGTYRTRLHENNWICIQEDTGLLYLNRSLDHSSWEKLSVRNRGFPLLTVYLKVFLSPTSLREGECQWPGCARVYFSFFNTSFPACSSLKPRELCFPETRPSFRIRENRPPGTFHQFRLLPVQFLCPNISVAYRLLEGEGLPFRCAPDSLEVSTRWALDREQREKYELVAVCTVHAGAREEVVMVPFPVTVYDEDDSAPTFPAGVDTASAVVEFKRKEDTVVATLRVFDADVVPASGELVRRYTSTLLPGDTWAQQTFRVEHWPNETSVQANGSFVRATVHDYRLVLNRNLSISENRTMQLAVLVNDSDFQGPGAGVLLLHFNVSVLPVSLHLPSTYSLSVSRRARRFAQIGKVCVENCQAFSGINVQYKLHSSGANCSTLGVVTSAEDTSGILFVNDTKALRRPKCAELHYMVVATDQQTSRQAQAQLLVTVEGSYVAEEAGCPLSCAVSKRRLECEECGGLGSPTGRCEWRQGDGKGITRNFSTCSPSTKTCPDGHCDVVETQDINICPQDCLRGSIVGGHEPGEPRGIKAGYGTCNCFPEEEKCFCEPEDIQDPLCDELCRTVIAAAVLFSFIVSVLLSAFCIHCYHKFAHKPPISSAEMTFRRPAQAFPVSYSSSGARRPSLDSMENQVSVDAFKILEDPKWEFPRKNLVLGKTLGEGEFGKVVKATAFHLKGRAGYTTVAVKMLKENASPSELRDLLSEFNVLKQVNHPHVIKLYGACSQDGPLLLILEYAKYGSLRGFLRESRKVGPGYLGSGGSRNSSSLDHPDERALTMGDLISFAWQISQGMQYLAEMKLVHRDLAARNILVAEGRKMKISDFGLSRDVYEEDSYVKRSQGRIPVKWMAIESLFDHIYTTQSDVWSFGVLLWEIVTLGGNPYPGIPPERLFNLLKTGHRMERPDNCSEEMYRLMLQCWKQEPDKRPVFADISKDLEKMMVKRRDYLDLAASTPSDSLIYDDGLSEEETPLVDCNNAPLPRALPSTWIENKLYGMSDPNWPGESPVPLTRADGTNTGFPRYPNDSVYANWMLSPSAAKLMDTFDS
Protein-tyrosine kinase 2-beta (Homo sapiens), sequence (Q14289 whole entry, looked up): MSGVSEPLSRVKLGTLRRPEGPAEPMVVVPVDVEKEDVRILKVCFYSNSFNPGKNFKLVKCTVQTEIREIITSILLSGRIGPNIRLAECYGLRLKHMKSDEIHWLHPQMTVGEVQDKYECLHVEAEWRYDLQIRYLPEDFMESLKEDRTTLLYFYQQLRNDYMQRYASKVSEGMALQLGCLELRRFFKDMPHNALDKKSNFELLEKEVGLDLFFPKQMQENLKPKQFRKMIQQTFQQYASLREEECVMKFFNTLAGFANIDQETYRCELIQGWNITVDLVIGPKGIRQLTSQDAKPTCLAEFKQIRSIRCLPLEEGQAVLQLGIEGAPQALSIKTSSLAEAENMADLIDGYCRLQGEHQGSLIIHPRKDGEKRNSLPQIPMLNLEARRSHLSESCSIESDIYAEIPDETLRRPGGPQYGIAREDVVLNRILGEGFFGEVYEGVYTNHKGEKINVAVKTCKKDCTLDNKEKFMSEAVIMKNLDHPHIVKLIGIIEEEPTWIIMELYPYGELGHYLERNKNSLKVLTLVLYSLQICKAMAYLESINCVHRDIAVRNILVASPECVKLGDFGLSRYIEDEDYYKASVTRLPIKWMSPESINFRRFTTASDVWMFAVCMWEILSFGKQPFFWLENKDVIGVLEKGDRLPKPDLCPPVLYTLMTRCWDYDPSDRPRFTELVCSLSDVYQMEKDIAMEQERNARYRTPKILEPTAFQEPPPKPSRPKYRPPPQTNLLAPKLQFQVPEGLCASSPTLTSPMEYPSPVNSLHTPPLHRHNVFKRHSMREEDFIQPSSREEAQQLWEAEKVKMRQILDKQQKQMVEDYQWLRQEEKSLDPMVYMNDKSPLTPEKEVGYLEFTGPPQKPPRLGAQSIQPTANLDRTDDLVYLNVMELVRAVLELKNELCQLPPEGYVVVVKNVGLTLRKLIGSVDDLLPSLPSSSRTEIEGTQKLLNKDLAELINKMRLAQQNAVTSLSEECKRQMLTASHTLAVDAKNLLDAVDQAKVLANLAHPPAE

Take `CCn1c(-c2nonc2N)nc2cncc(C(=O)N3CC[C@H](N)C3)c21`: the inhibition in [1] worked out at 3.51%; in assay [2], 7.67%; in assay [3] it was 6.08%; in assay [4], 4.02%; in [5], 5.6%; in assay [6], 6.8%. Also, the inhibition in [7] came out at 8.93%; in [8], 2.86%; in [9], 1.28%; in assay [10] it was 4.13%; in assay [11], 10.7%; in assay [12] it was 3.16%. The inhibition in assay [13] is 2.04%; in assay [14], 10.8%; in assay [15], 7.69%; in assay [16], 5.56%; in [17], 4.11%; in assay [18], 3.46%. The inhibition is 4.03% in assay [19] and 4.17% in assay [20].

Take `O=C(Nc1n[nH]c2nc(-c3ccco3)c(Br)cc12)C1CC1`: the inhibition in assay [1] is 6.32%; in [2] it was 4.56%; in [3], 12.9%; in [4], 0.77%; in assay [5], 4.15%; in assay [6] it was 5.19%. Moreover, the inhibition is 6.07% in assay [7]; 0.75% in assay [8]; 4.4% in assay [9]; 3.97% in [10]; 6.81% in assay [11]; 1.22% in assay [12]. The inhibition in [13] is 4.35%; in [14], -1.24%; in assay [15], 3.71%; in assay [16], 6.36%; in [17] it was 4.7%; in assay [18] it was 4.14%. Moreover, the inhibition in assay [19] is 0.95%; in [20], 4.67%.

For the molecule `CCn1c(-c2nonc2N)nc2c(N3CCCC3)nccc21`, the inhibition in [1] was 3.11%; in assay [2], -0.08%; in [3], 6.63%; in assay [4], 1.78%; in assay [5] it was 3.11%; in [6], 0.33%. Moreover, the inhibition was 0.11% in [7]; 3.21% in assay [8]; 3.61% in assay [9]; 3.37% in assay [10]; 8.55% in assay [11]; -0.17% in assay [12]. Moreover, the inhibition is 0% in assay [13]; 1.2% in assay [14]; -3.88% in assay [15]; 4.49% in [16]; 20.8% in assay [17]; 0.68% in assay [18]. The inhibition in assay [19] was -0.73%; in assay [20] it was 0%.

Take `COc1ccc(-c2ccncc2)cc1C(N)=O`: the inhibition in assay [1] came out at 8.58%; in assay [2] it was 10.2%; in assay [3], 15.4%; in [4] it was 1.62%; in [5] it was 4.35%; in assay [6], 5.26%. Besides, the inhibition amounted to 8.98% in [7]; 3.41% in assay [8]; 6.77% in assay [9]; 5.16% in assay [10]; 11.4% in assay [11]; 4.92% in assay [12]. Further, the inhibition was found to be 5.68% in [13]; 5.98% in assay [14]; 11.3% in assay [15]; 3.52% in assay [16]; 6.29% in [17]; 2.72% in assay [18]. The inhibition is 9.41% in assay [19] and 4.39% in assay [20].

Take `CS(=O)(=O)CCNCc1ccc(-c2ccc3ncnc(Nc4ccc(OCc5ccccc5)c(Cl)c4)c3c2)o1`: the inhibition in assay [1] turned out to be 4.27%; in [2], 6.84%; in assay [3], 9.41%; in assay [4], 2.28%; in assay [5], 2.49%; in assay [6] it was 8.72%. Moreover, the inhibition in assay [7] was determined as 11.1%; in assay [8], 4.4%; in [9], 4.91%; in [10] it was 2.08%; in assay [11], 5.7%; in [12], 0.96%. Besides, the inhibition in [13] was determined as 2.22%; in assay [14] it was 5.42%; in [15] it was 5.81%; in assay [16], 4.78%; in assay [17] it was 9.58%; in assay [18] it was 9.04%. Besides, the figures for the inhibition in assay [19] and in [20] were 12.4% and 10.2%, respectively.

Consider `CCn1c(-c2nonc2N)nc2c(C#CC(C)(C)O)nc(OC[C@@H](N)c3ccccc3)cc21`, for which the inhibition in assay [1] was 2.97%; in [2] it was 3.38%; in [3], 30.9%; in assay [4] it was 3.93%; in assay [5], 39%; in assay [6], 1.39%. For the same molecule, the inhibition was 27.6% in [7]; -2.3% in assay [8]; 19.5% in assay [9]; 7.96% in assay [10]; 50.8% in assay [11]; 1.13% in assay [12]. For the same molecule, the inhibition in assay [13] was 1.5%; in [14], -0.92%; in assay [15], 9.22%; in assay [16] it was 7.49%; in assay [17] it was 41.1%; in assay [18], 2.03%. The figures for the inhibition in assay [19] and in assay [20] were 14.4% and 10.7%, respectively.

For the molecule `COc1cc2c(cc1Nc1nc(N3CCc4ccccc43)c3cc[nH]c3n1)N(C(=O)CN(C)C)CC2`, the inhibition is 4.18% in assay [1]; 4.13% in assay [2]; 3.64% in assay [3]; 0.92% in assay [4]; -1.2% in assay [5]; 1.67% in assay [6]. Also, the inhibition in assay [7] is 0.13%; in assay [8] it was -0.57%; in assay [9], 2.32%; in assay [10] it was 1.46%; in [11], 3.27%; in assay [12], 0.34%. The inhibition in assay [13] worked out at 0.69%; in assay [14], 59.7%; in assay [15], 90%; in [16] it was 3.49%; in assay [17], 9.16%; in assay [18] it was 0.54%. The inhibition in assay [19] turned out to be 4.92%; in assay [20] it was 1.4%.
